# High-throughput results: PubChem BioAssay, National Center for Advancing Translational Sciences (NCATS)
# Compounds with a hit are over-represented: about 9.2% of the library has one in this group of screens.
# FLuc modulator: firefly luciferase modulation, counter-screen for miR-21 project | Potency, µM (top dose mostly 57.5 µM), for the others: at the highest dose activity change, negative = inhibition, hits mostly inhibitors | 6.9% of 360,000 active | P08659 | purified FLuc, Km substrates, luminescence inhibition | AID 588342;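 note: plate controls were vehicle for no effect and reference inhibitor for full effect; nearly all actives have a fitted effect of over 55% in size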
# Target sequence (P08659 whole entry, looked up): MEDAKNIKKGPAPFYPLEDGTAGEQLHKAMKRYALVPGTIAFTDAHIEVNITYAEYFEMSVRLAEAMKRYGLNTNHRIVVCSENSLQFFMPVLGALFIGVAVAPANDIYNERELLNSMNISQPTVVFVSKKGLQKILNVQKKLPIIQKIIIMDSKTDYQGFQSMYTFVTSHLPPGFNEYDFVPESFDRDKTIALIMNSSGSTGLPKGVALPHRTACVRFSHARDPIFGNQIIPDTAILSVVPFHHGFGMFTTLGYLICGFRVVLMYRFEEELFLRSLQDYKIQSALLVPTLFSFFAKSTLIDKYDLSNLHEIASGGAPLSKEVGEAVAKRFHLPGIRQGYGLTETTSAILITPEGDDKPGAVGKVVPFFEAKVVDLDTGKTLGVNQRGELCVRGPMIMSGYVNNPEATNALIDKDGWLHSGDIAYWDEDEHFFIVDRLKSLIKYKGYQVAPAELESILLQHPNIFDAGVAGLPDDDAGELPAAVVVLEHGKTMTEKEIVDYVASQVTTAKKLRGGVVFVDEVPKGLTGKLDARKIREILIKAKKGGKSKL
#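 Purified P. pyralis luciferase, 10 nM final, with Km-level 10 uM D-luciferin and 10 uM ATP in 50 mM Tris acetate pH 7.5, 10 mM Mg acetate, 0.01% Tween-20, 0.05% BSA; 6-point qHTS titration about 60 µM downward; luminescence read.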
# NPC1 promoter act: activators of NPC1 promoter. Huh7 NPC1 promoter luciferase reporter, 24 h. Potency, µM (top dose mostly 9.22 µM), for the others: top-dose activation, actives largely listed as activators. 2.4% of 320,000 active; note: % of control where 0% means no effect; nearly all actives have a fitted effect of over 60% in size
#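 Quantitative HTS used a cell-based reporter: Huh7 cells stably bearing the NPC1 promoter upstream of luciferase were treated with compounds for 24 h, and promoter activation was read as luminescence.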
# ELG1 DNA repair: inhibitors of ELG1-dependent DNA repair in HEK293T cells. 2.3% of 330,000 active. Potency, µM (doses to about 46.1 µM), for inactives: at the top dose activity change, negative = inhibition, actives largely listed as inhibitors. HEK293T ELG1-luciferase reporter, luminescence, 16 h; DNA damage induced by 5-fluorouridine. AID 504467; note: % is set by controls: 0 for no effect and ±100 for the full control effect; nearly all actives have a fitted effect of over 55% in size
#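 Cells (2,000 per well) received 5-fluorouridine plus test compound or DMSO and were incubated 16 hr at 37 °C, 5% CO2. Luciferase activity was read by luminescence 30 min after ONE-Glo addition; signal suppression marked inhibition of damage-induced ELG1 function.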
# SMN2 splice enh: increases expression of the SMN2 splice variant; HEK293 SMN2-luciferase splicing reporter, luminescence, 30-36 h; Potency, µM (titrated, usually from 46.1 µM), without a hit: top-dose activity change, positive = activation, actives largely listed as activators; 2.8% of 210,000 active; note: % of control where 0% means no effect; nearly all actives have a fitted effect of over 55% in size
#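 HEK293 cells carry an SMN2 […]–luciferase reporter in which exon 7 inclusion puts luciferase in frame. Cells were plated 10-12 h before compound addition, then incubated 30-36 h at 37C. ONE-Glo luminescence was read; sodium butyrate at 4.5 mM final served as control.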
# ELG1 genotoxic: induces genotoxicity in HEK293T cells with luciferase-tagged ELG1; HEK293T ELG1-luciferase reporter, luminescence, 16 h; Potency, µM (series often up to 46 µM), without a hit: at the highest dose activity change, positive = activation, usual class: activators; 1.3% of 330,000 active; note: % of control where 0% means no effect; nearly all actives have a fitted effect of over 60% in size
#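 Genotoxic stress is detected as increased luminescence from luciferase-tagged ELG1 in HEK293T cells, measured with ONE-Glo after a 16 hr treatment at 37 °C.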
# Rab9 promoter act: Rab9 promoter activation. Huh7 Rab9 promoter-luciferase reporter, luminescence, 24 h. Potency, µM (highest dose often 9.22 µM), for inactives: at the highest dose activation, negative = inhibition, hits mostly activators. 2.8% of 320,000 active. AID 485297; note: % of control where 0% means no effect; nearly all actives have a fitted effect of over 60% in size
#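 Steps: seed 1500 Huh7 Rab9-luc cells per well, rest 2 h at 37 °C; add compound in DMSO; incubate 24 h; add luciferase reagent, 10 min ambient; read luminescence.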
# * marks the source's active call; other numbers are inactive results; ? = inconclusive; . = no result given; [ ] = dose if it differs, or a comment. Calls come from the whole dose curve; as a rule, active = well fitted curve in the direction sought with a large enough effect; inconclusive = small, poorly fitted or top-dose-only effect, or another doubt; inactive = no such curve, though single readings can be large; an effect the other way counts as inactive or inconclusive. Potency is the fitted concentration of half-maximal effect.
SMILES,FLuc modulator,NPC1 promoter act,ELG1 DNA repair,SMN2 splice enh,ELG1 genotoxic,Rab9 promoter act
CCc1ccc(C(=O)c2cn(CC(=O)Nc3cc(OC)ccc3OC)c3ccc(C)cc3c2=O)cc1,-1.1%,.,.,-5.3%,.,.
COc1ccc(C(=O)NCCC(=O)N2CCC3(CC2)NCCc2[nH]cnc23)cc1,0.3%,-0.1%,15.7%,.,-0.4%,1.2%
O=c1oc2cc(O)ccc2cc1-c1nnc(Nc2ccccc2F)s1,2.39µM*,.,.,3.98µM*,.,.
Cc1ccc(-c2noc(-c3c(C)noc3C)n2)cc1,-17.2%,-5.3%,2.5%,.,2.8%,16.6%
Cc1cc(C)n(CCc2nc(-c3cc4ccccc4o3)cs2)n1,16.9µM*,20.5%,?,-35.8%,9.8%,20.9%
COc1ccc(N(C)S(=O)(=O)c2cccc(C(=O)Nc3ccc(-n4cnnn4)cc3)c2)cc1,1.0%,-23.9%,18.4µM*,-41.7%,-12.6%,0.7%
CC(C)Cn1c(-c2cccs2)nc2ccccc21,-9.3%,-2.3%,?,4.9%,-11.1%,-2.2%
Nc1nonc1-n1nnc(C(=O)N/N=C/c2ccc(OCc3ccccc3F)cc2)c1CNc1ccccc1,2.3%,-1.6%,?,.,5.1%,1.9%
CCOc1ccc2nc(N3CCC(C(=O)Nc4c(C)cccc4C)CC3)sc2c1,-12.6%,.,.,-4.1%,.,.
Cc1coc2cc3oc(=O)c(CCC(=O)N[C@@H](CCCNC(N)=O)C(=O)O)c(C)c3cc12,1.6%,1.4%,0.1%,.,-1.0%,5.5%
CCOC(=O)Cc1c(C)nc2c(-c3ccc(Cl)cc3)cnn2c1C,26.9µM*,1.4%,7.8%,-5.9%,4.8%,-0.9%
COc1ccc(/C=C/C(=O)NNC(=O)c2ccncc2)c(OC)c1,13.5µM*,0.0%,?,.,-0.9%,-1.5%
Cc1cc(C)cc(NC(=O)c2cc3c(=O)n4ccccc4nc3s2)c1,3.6%,0.2%,9.1%,.,13.3%,-0.3%
N#Cc1nc(-c2ccc(COc3ccc(Cl)cc3)o2)oc1N1CCCCC1,7.1%,.,.,.,.,.
Cc1ccc(C(=O)CN(CCCC(N)=O)S(=O)(=O)c2ccc([N+](=O)[O-])cc2)cc1,3.7%,1.8%,2.4%,.,0.9%,-4.4%
COc1ccc2nc(NC(=O)CSc3nnc(-c4ccoc4C)n3C)sc2c1,2.69µM*,2.82µM*,?,?,19.4%,3.55µM*
Cc1ccc(OC(=O)c2ccc3nc(C)sc3c2)cc1,2.39µM*,0.794µM*,?,14.1µM*,2.91µM*,0.631µM*
CC1CCCCN1Cc1c(O)ccc2c(=O)c(-c3ccccc3Cl)c(C(F)(F)F)oc12 (stereo not drawn),-3.3%,.,.,-12.9%,.,.
COc1cccc([C@@H]2Oc3ccc(OC)cc3C[C@H]2OC(=O)NS(=O)(=O)c2ccc(F)cc2)c1,.,.,.,3.5%,.,.
N/C(=N\OC(=O)CCCOc1ccccc1)c1cccc(Br)c1,?,-2.0%,-4.6%,9.9%,-0.6%,-0.4%
Cn1c(CO)cnc1SCc1ccc(Cl)cc1,-15.7%,3.55µM*,?,8.2%,6.7%,?
CCOc1c(Br)cc(/C=N\NC(=O)c2ccccc2)cc1OC,5.36µM*,-2.0%,?,6.9%,-8.2%,-3.0%
O=C(N/N=C/c1ccc(OC(=O)c2ccccc2Cl)cc1)c1ccccn1,1.51µM*,2.82µM*,?,.,8.2µM*,?
O=C1Nc2ccccc2C1=Nc1ccc(F)cc1,5.5%,2.0%,-0.7%,.,2.3%,-2.6%
CCOC(=O)c1cnc2ccc(OCC)cc2c1N1CCN(c2ccccc2)CC1,1.2%,1.6%,?,-13.4%,-12.9%,-4.9%
SMILES,FLuc modulator,NPC1 promoter act,ELG1 DNA repair,SMN2 splice enh,ELG1 genotoxic,Rab9 promoter act
COc1cccc(CNC(=O)CCNS(=O)(=O)c2ccc3c(c2)CC(C)N3C(C)=O)c1 (stereo not drawn),0.0%,-0.8%,8.2µM*,.,-0.6%[9.26 µM],-2.9%
O=C(Nc1ccc(S(=O)(=O)N2CCCCC2)cc1)c1ccccc1F,5.0%,-8.4%,0.5%,.,-9.4%,-3.7%
CCOC(=O)N1CCN(C(=O)c2cn(C)c(=O)c3c2c2ccccc2n3C)CC1,0.9%,-1.1%,?,-4.4%,1.3%,-6.2%
CCN(CC(=O)NC1CCS(=O)(=O)C1)S(=O)(=O)c1cc(C)ccc1C (stereo not drawn),-7.9%,-7.7%,5.0%,.,0.5%,-0.1%
Cn1/c(=N/N=C/c2ccc([N+](=O)[O-])cc2)sc2ccccc21,2.13µM*,24.4%,?,17.4%,?,5.7%
COc1ccc(-c2cc3ccc(O)cc3oc2=O)cc1,4.78µM*,1.26µM*,?,.,8.2µM*,3.16µM*
COc1ccc(CCC(=O)OCC(=O)Nc2ccccc2)cc1,-18.8%,13.2%,?,.,?,24.3%
CCOC(=O)C1CCN(C(=O)c2cccc(S(=O)(=O)NCc3ccccc3)c2)CC1,-2.1%,0.7%,-1.6%,.,1.1%,1.8%
COc1ccc(/C=C(\NC(=O)c2ccco2)C(=O)N2CCCCC2)cc1,-0.4%,-1.4%,-1.7%,.,-0.8%,-4.4%
CCN1C=C(Cc2ccc(OC)cc2)C2=C(C1)C(c1ccc(OC)cc1)C(C#N)=C(N)O2 (stereo not drawn),-2.8%,-4.9%,20.6µM*,-16.5%,-9.9%,-4.1%
CCOC(=O)N1CCC(NC(=O)c2ccc3c(c2)N(Cc2ccc(F)cc2)C(=O)c2ccccc2S3(=O)=O)CC1,-4.1%,.,.,5.2%,.,.
CCCCC/C=C\C[C@@H](O)/C=C/C=C\CCC(=O)O,.,.,.,-1.0%,.,.
CCc1ccccc1NC(=O)C1(C)Cc2ccccc2C(=O)O1 (stereo not drawn),-5.3%,.,.,-3.2%,.,.
CC(=O)N(c1ccccc1)c1nnc(-c2cnc(C)cn2)s1,?,1.58µM*,?,.,9.2µM*,3.16µM*
CC1CN(c2nc(-c3ccccc3)nc3ccccc23)CC(C)O1 (stereo not drawn),3.4%,-0.6%,13µM*,22.7%,-1.4%,-2.5%
Cc1c(/C(O)=C2\C(=O)C(=O)N(CCN(C)C)C2c2ccco2)cnn1-c1ccccc1 (stereo not drawn),26.9µM*,?,?,-4.6%,9.2µM*,?
CN(C)/C=C(\C#N)C(=O)N/N=C/c1ccc(Cl)cc1,16.9µM*,2.24µM*,15.7%,29.7%,8.7%,?
O=C(Nc1ccc2cccnc2c1)c1ccc(Br)cc1,19µM*,16.2%,?,.,9.7%,6.7%
COc1cccc(NC(=O)C(C)n2c(=O)cc(C(F)(F)F)c3c(C)nn(C)c32)c1 (stereo not drawn),-3.3%,.,.,.,.,.
COc1ccc(OCC(=O)N2CCN(c3nnc(-c4ccccc4)c4ccccc34)CC2)cc1,-13.2%,-5.8%,16.4µM*,-40.0%,-8.9%,2.4%
Cc1ccc(C(=O)Oc2ccc3c(c2)ncn3C)cc1,3.01µM*,3.9%,?,.,4.7%,-15.9%
